Assay outcomes (PubChem BioAssay)
Most compounds without a hit are left out; they make up all but 4.2% or so of the library.
SW480 rerep: induces DNA re-replication in SW480 colon adenocarcinoma cells; SW480 DNA re-replication, Hoechst DNA content imaging, 48 h; Potency, µM (titrated, usually from 46.1 µM), without a hit: at the highest dose re-replication activation, usual class: activators; 1.8% of 340,000 active; note: % of control where 0% means no effect; nearly all actives have a fitted effect of over 55% in size
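Treated cells incubate 48 hr (37 C, 5% CO2), are stained 40 min with Hoechst, and nuclear fluorescence is enumerated; a rise in nuclei with high DNA signal marks re-replication.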
a7 integrin act: activators of alpha7 integrin expression for muscular dystrophy; alpha7betagal myoblasts, beta-gal FDG fluorescence, 48 h; 0.064% of 350,000 active; Potency, µM (top dose mostly 38.3 µM), without a hit: top-dose activation, usual class: activators; AID 624291;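 note: 100% = response of the positive control SU9516; nearly all actives have a fitted effect of over 60% in size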
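Alpha7betagal+/- myoblasts (passage 13) were plated 16-24 hr, then exposed to compounds (1:260 dilution of DMSO stock) for 48 hours at 37C. After MPER lysis, β-galactosidase reporter activity was read as FDG fluorescence (ex 480/em 540) after 30 minutes.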
A-T KAP1 phos: potential ataxia-telangiectasia treatments restoring KAP-1 phosphorylation; AID 485349; F2112 A-T fibroblasts, KAP-1 phosphorylation AlphaLISA; neocarzinostatin DNA damage 30 min before lysis; Potency, µM (top dose mostly 57.5 µM), for the others: at the highest dose activation, most hits filed as activators; 0.19% of 320,000 active; note: % of control where 0% means no effect; nearly all actives have a fitted effect of over 45% in size
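ATM-like activity read as KAP-1 phosphorylation via AlphaLISA donor/acceptor antibody pairs after lysis and 6 hr at 25C. Cells were ATM-null patient fibroblasts (F2112, hTERT), dosed 60 min, then exposed to the DSB inducer NCS for 30 min.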
MCF10A rerep: induces DNA re-replication in MCF 10a normal breast cells. MCF 10A DNA re-replication, Hoechst nuclear intensity, 48 h. Potency, µM (highest dose often 46.1 µM), for inactives: at the highest dose activity, positive = re-replication, hits mostly activators. 2.9% of 350,000 active. AID 624296; note: % of control where 0% means no effect; nearly all actives have a fitted effect of over 50% in size
Mito fusion act: blocks mitochondrial division or promotes mitochondrial fusion | Potency, µM (titrated, usually from 46.1 µM), for the others: top-dose growth rescue (activation), most hits filed as activators | S. cerevisiae fusion-defective mutant growth rescue, CellTiterGlo 48 h | 0.23% of 320,000 active; note: % of control where 0% means no effect; nearly all actives have a fitted effect of over 45% in size
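Compounds are tested for their ability to restore growth of mitochondrial fusion-defective yeast strains at non-permissive 37C in YPEG medium over 48 hours. Viability is quantified by luciferase luminescence.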
The depositor's hits bear a star; u = inconclusive; x = not tested or not shown; [ ] = dose if it differs, or a comment. Calls come from the whole dose curve; as a rule, active = well fitted activation curve with a large enough effect; inconclusive = small, poorly fitted or top-dose-only effect; inactive = no such curve, though single readings can be large or run the other way. Potency is the fitted concentration of half-maximal effect.

SMILES | SW480 rerep | a7 integrin act | A-T KAP1 phos | MCF10A rerep | Mito fusion act
c1ccc2c(c1)C1=NCCN1c1ccccc1-2 | x | -59.6% | x | x | x
CCOc1ccc(-c2cccc(NS(=O)(=O)c3ccc([N+](=O)[O-])cc3)c2)nn1 | -83.3% | 28.1% | -2.0% | -0.3% | 9.1%
C[C@H]1CN(C2CCCCC2)C(=O)[C@@H]1CC(=O)Nc1ccccc1 | x | 2.2% | x | x | x
O=C(CCN1C(=O)NC2(CCCC2)C1=O)Nc1ccc(Sc2ccc(Br)cc2)cc1 | x | -12.5% | x | x | x
COc1cccc(-n2ccn(CC(=O)NCCc3ccccc3)c(=O)c2=O)c1 | -7.9% | u | 1.7% | 5.8% | 14.9%
Cc1cc(-c2ccccc2)nc2cc(C(=O)NCCCn3ccnc3)nn12 | -5.5% | -5.8% | -4.1% | -6.6% | 0.0%
CCOc1ccc(NC(=O)CN2C(=O)NC(CCSC)C2=O)cc1 (stereo not given) | u | 10µM* | -15.2% | 19.0% | 4.1%
OC1(c2ccccc2)CC(c2ccccc2)c2ccccc2O1 (stereo not given) | u | -26.5% | x | 225.5% | x
COC(=O)CSC1=NS(=O)(=O)c2ccccc21 | u | 12.9% | -9.9% | 13µM* | -4.0%
Cc1ccc(S(=O)(=O)NC(=O)N(CCC#N)Cc2ccccc2)cc1 | -4.4% | 3.7% | 4.3% | 1.9% | 12.3%
N#Cc1ccc(-c2ccco2)nc1SCC(=O)c1ccc(Cl)cc1 | 8.0% | -52.2% | -2.4% | 7.94µM* | 3.3%
Cc1cc(CC(C)CC(C)(C)C)n(O)c(=O)c1 (stereo not given) | u | x | x | 10.6µM* | x
Cc1cc(N2CCOCC2)nc2ccc(NC(=S)N3CCCCC3C)cc12 (stereo not given) | 18.4µM* | 2.3% | 0.5% | 14.6µM* | -4.4%
CC1=C(C(=O)N(C)C)C(c2ccc(N3CCOCC3)cc2)NC(=O)N1 (stereo not given) | 18.4µM* | 22.2% | -1.0% | 0.92µM* | -9.4%
O=C(N/N=C/c1cc(Br)c(O)c(Br)c1)c1cc2c(ccc3ccccc32)o1 | u | 9.0% | 5.2% | 8.2µM* | -18.8%
COC(=O)[C@@]1(Cc2ccc(F)cc2)[C@H]2c3cc(C(=O)N(C)C)n(Cc4ccccc4)c3C[C@H]2CN1C(=O)c1ccccc1 | u | 7.3% | -1.5% | u | u
COc1cccc(C2CNC3(CCCC(C)C3)c3[nH]c4ccccc4c32)c1OC (stereo not given) | 95.1% | -68.2% | 1.8% | 18.4µM* | -42.7%
CSc1n[nH]c(NCc2cccs2)n1 | -14.3% | 7.1%[7.66 µM] | -0.2% | -1.7% | -4.3%
COc1cc([N+](=O)[O-])cc2cc(C(=O)N3CCCC3)c(=O)oc12 | 1.0% | -4.8% | 1.6% | 1.0% | 7.2%
CCOC(=O)c1[nH]c(C)c(C(=O)OC)c1C | -4.4% | 19.5% | -2.5% | 11.5% | 7.5%
COc1cc(/C=C/C(=O)O)ccc1O | u | 22.6% | x | u | x
CCOC(=O)C1=C(CC)OC(N)=C(C#N)C1c1ccsc1 (stereo not given) | 0.259µM* | -10.2% | 4.6% | 3.9% | x
Nc1cc(-c2ccc(OC(F)(F)F)cc2)nn1-c1ccc(Cl)c(Cl)c1 | -4.2% | 0.0% | -3.0% | u | 10.6%
O=S(=O)(NC1c2cccc3cccc(c23)C1N1CCN(CCO)CC1)c1ccccc1 (stereo not given) | 5.9%[9.22 µM] | -15.7% | 9.3% | 23.1µM* | -1.7%
C=CCNC(=O)[C@@H]1CSC2c3ccc(OC)c(OC)c3C(=O)N21 (stereo not given in full) | -14.4% | -15.0% | -3.3% | -18.7% | 15.9%
SMILES | SW480 rerep | a7 integrin act | A-T KAP1 phos | MCF10A rerep | Mito fusion act
Cc1ccc(C(C)C)c(OCC(=O)N/N=C/c2cccn2C)c1 | 29.7% | -23.1% | 3.4% | u | 3.1%
Cc1cnc(NC(=O)CC(C)c2ccccc2)s1 (stereo not given) | 5.8µM* | -24.3% | 8.6% | 10.3µM* | 1.0%
CN(C)CCCN(C(=O)c1ccc([N+](=O)[O-])o1)c1nc2cc3c(cc2s1)OCO3 | 11.6µM* | -44.5% | 12.9% | 4.0% | -1.5%
Cc1nn2c(N3CCOCC3)cc(C(C)(C)C)nc2c1-c1ccccc1 | u | 0.4% | -2.4% | 2.1% | 3.3%
CC1=C(C(=O)Nc2ccccn2)C(c2cccnc2)n2nnnc2N1 (stereo not given) | u | 12.7% | -5.4% | 8.2µM* | -2.5%
COc1ccc(S(=O)(=O)Oc2cccc(/C=N/N=C3/NC(=O)C(CC(=O)O)S3)c2)cc1 (stereo not given) | 6.51µM* | 1.1% | 4.0% | -17.2% | -2.0%
O=C1C(CCC(O)c2ccc(F)cc2)C(c2ccc(O)cc2)N1c1ccc(F)cc1 (stereo not given) | -6.1% | x | x | 0.1% | x
COc1ccc(C2CC(c3ccccc3)=NN2c2ccc(Cl)c(C(=O)O)c2)cc1 (stereo not given) | u | 3.7% | 20.0% | 8.2µM* | 2.4%
CCC(C)n1c(SCC(=O)NC2CCCC2)nc2ccccc2c1=O (stereo not given) | -6.1% | -12.2% | 6.2% | u | 18.3%
CC(c1ccccc1)N1C(=O)/C(=C/c2ccncc2)SC1=S (stereo not given) | 16.4µM* | -42.1% | -4.1% | 16.4µM* | -5.0%
O=C1c2ccccc2C(=O)N1Cc1cnc(N2CCN(c3ccccc3)CC2)s1 | 18.4µM* | 15.1% | 2.1% | u | 16.6%
COc1ccccc1-n1cnc(N)c1C(=O)c1ccccc1 | 14.6µM* | 0.2% | -2.0% | u | -3.3%
O=c1c2cccc3c2c(nn1CN1CCOCC1)-c1ccccc1-3 | -0.6% | -17.1% | 0.0% | u | -5.2%
Cc1cc(N2CCN(C)CC2)nc2ccc(NC(=S)N3CCCCC3)cc12 | u | -33.6% | 0.9% | 18.4µM* | -8.9%
N#CCSc1nc2c(c(=O)n1Cc1ccco1)C1(CCCC1)Cc1ccccc1-2 | 18.1% | -18.2% | 2.2% | 13µM* | -0.3%
Cc1cc(SCC(=O)NN)c2cc(Br)ccc2n1 | u | -51.4% | 13.5% | 9.2µM* | 0.4%
N#Cc1c(N2CCN(c3ccc([N+](=O)[O-])cc3)CC2)[n+](=O)c2ccc(Cl)cc2n1[O-] | 8.2µM* | -30.4% | x | u | x
CCCCC(O)(c1ccc(F)cc1)C(CN1CCOCC1)c1ccc(Cl)cc1 (stereo not given) | u | u | 0.2% | 7.31µM* | -28.0%
CC1=C(C(=O)N(C)C)CC(CC(=O)NC(c2ccccc2)c2ccccc2)C(=O)N1Cc1ccc(F)cc1 (stereo not given) | x | 7.0% | x | x | x
CCC(=O)Nc1c(-c2ccc3ccccc3c2)nc2ccccn12 | 41.8% | 31.6% | 14.8% | -2.1% | -5.6%
O=C(CN1CCN(c2ccccn2)CC1)Nc1cccc(Br)c1 | 8.3% | -0.4% | 15.8µM* | 3.4% | 16.7%
Cc1cc(C(=O)CN2c3cccc4cccc(c34)S2(=O)=O)c(C)n1C | 3.26µM* | 0.0% | -5.7% | 3.66µM* | 17.6%
CCOc1cc(C(=O)NN=C2CCCC2)cc(OCC)c1OCC | u | 0.0% | 1.5% | 16.4µM* | 0.1%
COc1ccccc1/C=N/NC(=O)CO | -3.5% | -19.3% | -0.5% | 6.0% | -4.5%
